From PubChem
A3G deaminase = APOBEC3G DNA deaminase inhibitors, primary screen, biochemical, fluorescence, single-stranded DNA substrate, uHTS; AID 493012, 2011; inhibition, % at 20 µM; 330,000 tested, 0.28% active; recombinant A3G, ssDNA deamination FAM/TAMRA fluorescence;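 active means inhibition of at least 40% at 20 µM, with no more than 30% in the related APOBEC3A deaminase screen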;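 further: plate controls were DMSO wells with A3G for no effect and wells lacking A3G enzyme for full effect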
A3A deaminase = APOBEC3A ssDNA deaminase inhibitors, primary screen, selectivity assay for APOBEC3G inhibitor project, biochemical, FAM/TAMRA oligo cleavage fluorescence; 330,000 tested, 0.41% active; inhibition, % at 20 µM; recombinant A3A, FAM/TAMRA ssDNA deamination fluorescence; DNA dC->dU-editing enzyme APOBEC-3A (Homo sapiens), P31941;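 active means at least 40% inhibition at 20 µM here, with at most 30% in a related deaminase screen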;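 further: plate controls were A3A with DMSO for no effect and wells lacking A3A enzyme for full effect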
aDG glyco up = activators of alpha-DG glycosylation, primary screen, uHTS, Pro5-aDG cells, AlphaScreen | activation, % at 10 µM | alpha-DG glycosylation AlphaScreen (IIH6); 0% Pro5, 100% B10-LARGE cell signal | 360,000 tested, 0.22% active;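 active means activation of at least 8% versus controls, or a plate z-score of at least 8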;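 further: Pro5 are CHO cells carrying HIG-tagged alpha-DG that lacks glycosylation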
ALR H2O2 inh = inhibitors of human ALR sulfhydryl oxidase, primary screen, biochemical, H2O2 detection, HRP-luminol luminescence, single point; FAD-linked sulfhydryl oxidase ALR (Homo sapiens), P55789; purified ALR, DTT oxidation; inhibition, % (no concentration beside the values); 290,000 tested, 3.8% active;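 active means mean replicate inhibition above about 79%, with every replicate also reaching it, limit read from the data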
Target sequence (P55789 whole entry, looked up): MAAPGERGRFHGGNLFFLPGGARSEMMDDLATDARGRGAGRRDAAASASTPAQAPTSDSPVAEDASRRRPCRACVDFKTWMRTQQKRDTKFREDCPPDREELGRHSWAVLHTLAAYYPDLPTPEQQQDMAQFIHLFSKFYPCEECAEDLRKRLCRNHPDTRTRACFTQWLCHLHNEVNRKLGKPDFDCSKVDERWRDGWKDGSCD
PHOSPHO1 inh = PubChem AID 1565; Phosphoethanolamine/phosphocholine phosphatase (Homo sapiens), Q8TCT1; recombinant PHOSPHO1, absorbance phosphatase assay; inhibition, % at 13.3 µM; 290,000 tested, 1.1% active; in the data active means inhibition above about 60%
Target sequence (Q8TCT1 whole entry, looked up): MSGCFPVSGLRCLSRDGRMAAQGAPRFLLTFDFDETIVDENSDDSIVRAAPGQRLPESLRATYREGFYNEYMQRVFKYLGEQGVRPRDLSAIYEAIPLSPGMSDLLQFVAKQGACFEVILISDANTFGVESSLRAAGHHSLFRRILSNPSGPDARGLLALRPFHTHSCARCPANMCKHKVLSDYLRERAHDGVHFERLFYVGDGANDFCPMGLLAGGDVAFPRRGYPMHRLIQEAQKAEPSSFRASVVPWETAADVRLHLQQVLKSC
rCAG binder = binders of r(CAG) RNA repeats, primary screen, biochemical, fluorescence; r(CAG) RNA repeat, TO-PRO-1 dye displacement fluorescence; inhibition, % at 3 µM; 370,000 tested, 1.3% active;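 active means inhibition above the plate cutoff, the mean of all test compounds on that plate plus 3 SD, cut at about 35% in these data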;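 further: 0% = DMSO alone and 100% = 100 µM mitoxantrone as full dye displacement; higher means more dye released from RNA so lower well fluorescence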
* marks the source's active call; other numbers are inactive results; nt = not tested or not shown. An excerpt weighted towards active compounds, which were near 5.4% of everything screened.

SMILES	A3G deaminase	A3A deaminase	aDG glyco up	ALR H2O2 inh	PHOSPHO1 inh	rCAG binder
CCOc1ccc(NC(=O)CSC(N)=O)cc1	-2	-3	0	99*	41	1
O=S(=O)(Nc1nc2ccccc2s1)c1ccc(Cl)s1	-2	-1	0	7	4	44*
O=C(CNCc1cccs1)Nc1ccc(N2CCCCCC2)cc1	-18	-4	2	99*	9	-8
CCc1ccc2nc3n[nH]c(N)c3cc2c1	-1	2	0	90*	24	2
CCN1C(=S)SC(=O)C1=C1C=C(C)OC(C)=C1	-3	-6	0	-5	5	4
S=c1[nH]ncc2ccccc12	-1	-2	0	-26	67*	-2
COC(CNC(=O)CSCc1nc(-c2ccc(SC)cc2)oc1C)OC	-1	0	0	99*	-10	-3
COC(=O)[C@]12C[C@H](CC(=O)NCc3cccc(C(F)(F)F)c3)C(=O)N(Cc3ccc(Cl)cc3Cl)C1=C[C@H](COCc1ccccc1)O[C@@H]2C	nt	nt	nt	nt	nt	5
O=C(O)CSCC(=O)Nc1ccc(C2CCCCC2)cc1	1	2	0	98*	12	7
N/C(Cn1cncn1)=N\NC(=O)C(=O)Nc1ccc(Cl)cc1Cl	-4	-1	0	12	60*	-1
CCOC(=O)c1c(C)nc(C)c(C(=O)OCC)c1-c1cccc(N)c1	14	5	0	-25	60*	-5
CC(C)C[C@H]1COc2cc(Br)ccc2S(=O)(=O)N1Cc1cn(Cc2ccco2)nn1	nt	nt	nt	nt	nt	2
CCNc1nc(NCC)nc(N/N=C/c2cc(OC)c(OC)c(OC)c2)n1	9	2	0	7	12	-7
CCOc1cc(/C=N/NC(=O)CCn2nc(C)cc2C)ccc1O	-5	3	0	99*	12	-2
O=C(Nc1ccc(C(F)(F)F)cc1)OC1CCC12CCCCC2 (configuration not stated)	nt	nt	nt	nt	nt	2
Cc1ccc(N2CCN(C(=O)N3CCCC3)CC2)cc1Cl	-4	0	0	98*	0	1
O=C(CSc1nnc(-c2cnccn2)n1-c1ccccc1)Nc1ccc2c(c1)OCCO2	nt	nt	nt	nt	nt	1
CCn1c(-c2ccccc2)c[nH]c1=S	39	-3	0	99*	98*	0
O=C(CCn1c(=S)[nH]c2cc3c(cc2c1=O)OCO3)N1CCc2ccccc2C1	-7	-1	nt	18	66*	5
CCN(CC)C(=O)C1=C(C)N(Cc2ccc(OC)cc2)C(=O)C(CC(=O)NCCc2ccccn2)C1 (configuration not stated)	nt	nt	0	nt	nt	1
COc1ccccc1C(=O)NC1CCCCN(Cc2ccc(C)cc2)C1=O (configuration not stated)	nt	nt	nt	nt	nt	1
COc1ccc(/C=C(\C#N)C(=O)N2CCOCC2)cc1Br	-5	4	0	nt	45	1
COc1ccc(CCCNC(=O)C2Cc3c(-c4ccccc4)ccnc3O2)cc1 (configuration not stated)	nt	nt	0	nt	nt	1
COc1ccc(C(=O)NC(=S)NNC(=O)c2ccncc2)cc1Br	-7	-5	0	99*	nt	12
Cc1cs/c(=N\N=C2CCCCC2)n1Cc1ccco1	-6	0	0	96*	-14	-3
SMILES	A3G deaminase	A3A deaminase	aDG glyco up	ALR H2O2 inh	PHOSPHO1 inh	rCAG binder
CSc1nnc2c(n1)C[C@H](c1ccccc1)[C@@H](C)[C@@H](C(=O)N1CCCC1)C2	nt	nt	nt	nt	nt	3
Nc1ccc2nc[nH]c2c1	-8	-2	0	99*	0	4
O=S(=O)(NCCN1CCCC1)c1cccc2cccnc12	-4	0	0	37	4	4
CCCCOc1ccc(CSC(CC(=O)O)C(=O)O)cc1 (configuration not stated)	-9	-5	0	20	6	3
O=c1[nH]c(N/N=C\c2ccc3c(c2)OCO3)nc2ccccc12	-5	1	0	5	37	32
CCN(CC(=O)Nc1ccccc1C(F)(F)F)C(=O)c1ccc(-n2nc(C)c(CCC(=O)OC)c2C)cc1	nt	nt	0	nt	nt	0
N#Cc1c(/N=C/c2ccc(-c3ccc(C(=O)O)c(Cl)c3)o2)sc2c1CCCC2	-4	1	0	99*	nt	3
COc1ccccc1NC(=O)CC(=O)CSc1nnc(-c2ccc(C)cc2)n1C	-4	-2	0	33	88*	22
CCOC(=O)c1cc(C)sc1NC(=O)CN1CCN(C(=O)C2CCCO2)CC1 (configuration not stated)	-5	0	0	96*	18	-8
Cc1csc(NC(=O)CSCC(=O)Nc2ccccc2)n1	-6	-3	0	92*	4	-3
Nc1ccn([C@@H]2O[C@H](C(=O)N3CCN(C(=O)N4CCCCC4)CC3)[C@@H](O)[C@H]2O)c(=O)n1	nt	nt	nt	nt	nt	-1
O=C(NCc1ccccc1)[C@@H]1CCCN1C(=O)[C@H]1CCCN1C(=O)c1ccc(Cl)c(Cl)c1	nt	nt	nt	nt	nt	1
Nc1ccc(SCC(=O)Nc2cccc([N+](=O)[O-])c2)cc1	-5	-2	0	99*	32	2
Cc1nn2c(NCCOCCO)c3c(nc2c1-c1ccccc1)CCCC3	-6	0	0	86*	32	nt
N#Cc1c(-c2ccccc2)nc(SCC(=O)NC2CCCCC2)[nH]c1=O	-5	-3	0	55	-23	31
O=C(NCCc1ccccc1)OCc1cn(Cc2c(F)cccc2F)nn1	nt	nt	nt	nt	nt	2
CCS(=O)(=O)C1=NSC2=NC(=O)/C(=C\c3ccc(OS(=O)(=O)c4ccccc4)c(OC)c3)C(=N)N21	-2	-1	0	97*	24	nt
